Experimental data: PubChem BioAssay (NCI)
“And” between values parts separate entries of the source, which are not always exact repeats. Identical values can stand only once. About 83,000 compounds went through this panel and 20% of them were active in at least one assay; those are over-represented in the sample as a whole.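 Cells were grown in 96-well plates and exposed to the test compound at a single concentration for 48 hours; results are reported as percent growth, with values below 10 considered active.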 The source made the active and inactive calls.

test system: MCF7 breast; assay: NCI-60 one-dose screen, 48 h (100 = growth as untreated, 0 = no growth, -100 = all killed); details: 10 µM unless noted

SMILES | growth
N#Cc1nc(-c2cccc(-c3nc(C#N)c(N)o3)n2)oc1N | 58.8% [100 µM] (inactive) and -19.4% [100 µM] (active)
CC1(C)Oc2ccc3c(=O)cc(-c4ccc(F)cc4)oc3c2C1C(=O)O (stereo not given) | 86.7% [100 µM] (inactive) and 80.6% [100 µM] (inactive)
COc1ccc(/C=c2\[nH]c3nc(=O)c(N4CCOCC4)c(N)n3c2=O)cc1 | 56.5% [100 µM] (inactive) and 43.7% [100 µM] (inactive)
O=c1c2ccccc2nc(-c2ccccc2)n1/N=C/c1ccccc1[N+](=O)[O-] | 65.7% [100 µM] (inactive) and 73.8% [100 µM] (inactive)
COc1cc(Oc2c(C)c(Cl)c(OC)c(Cl)c2OC)c2c(c1Cl)COC2=O | -6.77% [100 µM] (active) and -26.7% [100 µM] (active)
CC(C)=CC(O)C/C(C)=C/CC/C(C)=C/CCC1(C)C(CCCO)/C(=C(/C)C=O)CCC1(C)O (stereo not given) | -22.6% [100 µM] (active) and -6.67% [100 µM] (active)
COc1ccccc1-c1n[nH]c(-c2ccccc2O)n1 | 61.5% [100 µM] (inactive) and 21.6% [100 µM] (inactive)
CC/C(Cl)=N\OC(=O)Nc1ccc(OC)cc1 | -75.9% [100 µM] (active) and -79.9% [100 µM] (active)
O=C1c2cccnc2-c2nccc3ccnc1c23 | -90.9% [100 µM] (active) and -100% [100 µM] (active)
CC1=CC(=O)c2ccc(C)cc2C1=O | -70.7% [100 µM] (active) and -100% [100 µM] (active)
